Only some compounds are listed: those with a hit (about 5.7% of all), similar ones and a draw of the others.
FAS-TE inh: FAS thioesterase domain inhibitors, primary screen, biochemical, fluorescence intensity, uHTS | hit rate 0.67% among 360,000 | inhibition, % at 15 µM | recombinant FAS-TE, OMFH fluorogenic substrate, fluorescence endpoint | AID 602261, 2012 | Fatty acid synthase (Homo sapiens), P49327;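 active = compounds whose normalised, plate-corrected inhibition of enzyme fluorescence in the single-dose primary screen is 50% or more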
Target sequence (P49327 whole entry, looked up, the tested form may be a part): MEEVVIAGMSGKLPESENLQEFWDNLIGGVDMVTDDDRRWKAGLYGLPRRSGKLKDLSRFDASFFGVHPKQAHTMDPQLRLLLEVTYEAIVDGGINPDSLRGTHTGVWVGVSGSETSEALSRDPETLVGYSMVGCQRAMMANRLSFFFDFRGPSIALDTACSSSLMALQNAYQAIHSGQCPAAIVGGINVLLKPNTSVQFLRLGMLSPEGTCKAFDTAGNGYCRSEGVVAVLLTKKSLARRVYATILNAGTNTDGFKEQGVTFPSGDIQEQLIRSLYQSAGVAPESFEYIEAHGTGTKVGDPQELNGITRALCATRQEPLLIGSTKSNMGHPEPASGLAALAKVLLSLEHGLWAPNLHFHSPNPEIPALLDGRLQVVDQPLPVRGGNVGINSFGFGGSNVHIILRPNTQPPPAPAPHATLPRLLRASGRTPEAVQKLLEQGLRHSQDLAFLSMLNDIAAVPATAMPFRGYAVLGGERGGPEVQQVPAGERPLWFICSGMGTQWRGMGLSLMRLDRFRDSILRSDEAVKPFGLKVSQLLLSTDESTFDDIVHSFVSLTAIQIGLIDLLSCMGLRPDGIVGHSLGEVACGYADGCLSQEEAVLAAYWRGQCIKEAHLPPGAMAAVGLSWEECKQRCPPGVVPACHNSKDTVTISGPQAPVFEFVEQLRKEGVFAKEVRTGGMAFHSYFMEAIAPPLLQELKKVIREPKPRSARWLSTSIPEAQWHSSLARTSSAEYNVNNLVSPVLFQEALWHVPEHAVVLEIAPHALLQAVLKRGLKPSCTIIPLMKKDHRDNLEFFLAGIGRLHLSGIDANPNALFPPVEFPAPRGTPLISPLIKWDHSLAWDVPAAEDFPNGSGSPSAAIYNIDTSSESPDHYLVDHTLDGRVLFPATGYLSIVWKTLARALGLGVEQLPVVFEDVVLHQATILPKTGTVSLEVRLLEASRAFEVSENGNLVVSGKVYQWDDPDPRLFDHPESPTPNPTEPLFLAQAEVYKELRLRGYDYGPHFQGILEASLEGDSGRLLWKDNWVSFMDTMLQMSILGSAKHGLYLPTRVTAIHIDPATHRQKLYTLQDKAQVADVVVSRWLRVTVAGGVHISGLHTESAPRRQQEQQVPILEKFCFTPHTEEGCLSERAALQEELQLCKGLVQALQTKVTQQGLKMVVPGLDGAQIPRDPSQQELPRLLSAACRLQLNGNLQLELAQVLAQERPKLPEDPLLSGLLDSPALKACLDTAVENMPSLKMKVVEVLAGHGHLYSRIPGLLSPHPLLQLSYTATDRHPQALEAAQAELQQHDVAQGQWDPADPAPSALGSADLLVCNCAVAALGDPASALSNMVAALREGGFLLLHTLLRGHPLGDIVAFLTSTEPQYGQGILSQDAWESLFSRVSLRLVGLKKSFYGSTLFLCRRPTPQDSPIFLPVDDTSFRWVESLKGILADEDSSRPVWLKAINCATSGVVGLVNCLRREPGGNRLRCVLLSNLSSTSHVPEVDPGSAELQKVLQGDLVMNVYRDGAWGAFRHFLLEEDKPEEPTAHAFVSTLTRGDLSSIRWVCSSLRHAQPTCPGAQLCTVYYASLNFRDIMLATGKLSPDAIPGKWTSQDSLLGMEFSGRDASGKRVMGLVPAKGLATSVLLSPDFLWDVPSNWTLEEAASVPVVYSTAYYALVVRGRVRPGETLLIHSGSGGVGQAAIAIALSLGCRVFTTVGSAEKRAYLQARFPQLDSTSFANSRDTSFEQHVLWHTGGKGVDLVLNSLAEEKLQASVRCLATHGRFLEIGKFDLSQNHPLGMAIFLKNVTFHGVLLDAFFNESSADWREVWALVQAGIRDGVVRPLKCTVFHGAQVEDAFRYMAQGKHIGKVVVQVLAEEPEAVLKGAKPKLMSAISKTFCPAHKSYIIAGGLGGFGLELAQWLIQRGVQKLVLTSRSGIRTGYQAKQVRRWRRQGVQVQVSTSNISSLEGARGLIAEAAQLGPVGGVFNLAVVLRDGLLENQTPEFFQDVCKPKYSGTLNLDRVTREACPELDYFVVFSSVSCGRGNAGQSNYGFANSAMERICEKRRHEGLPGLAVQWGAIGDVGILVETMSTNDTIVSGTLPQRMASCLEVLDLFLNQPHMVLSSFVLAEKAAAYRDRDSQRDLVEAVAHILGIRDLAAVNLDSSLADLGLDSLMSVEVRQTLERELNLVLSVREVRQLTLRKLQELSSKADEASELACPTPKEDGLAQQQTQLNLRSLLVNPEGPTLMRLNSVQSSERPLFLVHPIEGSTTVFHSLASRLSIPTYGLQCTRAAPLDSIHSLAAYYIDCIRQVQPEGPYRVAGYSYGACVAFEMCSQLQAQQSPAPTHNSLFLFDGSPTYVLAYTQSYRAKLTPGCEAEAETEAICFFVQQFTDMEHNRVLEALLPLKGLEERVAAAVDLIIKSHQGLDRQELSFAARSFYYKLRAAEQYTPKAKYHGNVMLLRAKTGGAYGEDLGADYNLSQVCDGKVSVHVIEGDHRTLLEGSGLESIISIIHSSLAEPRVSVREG
Myeloid diff MLP: induction of myeloid progenitor differentiation, primary screen, cell-based, flow cytometry, MLPCN library; hit rate 1% among 360,000; ER-HoxA9 myeloid progenitors, lysozyme-GFP differentiation; calls only at 10 µM; AID 624256, 2012;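 active = normalized GFP-positive differentiation at or above the plate's own cutoff, the solvent-only control mean plus 3 SD; inconclusive = no clear call, values can overlap the other calls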;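 also: cells exposed to compound for four days before flow analysis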
rCAG RNA binder: binders of r(CAG) RNA repeats, primary screen, biochemical, fluorescence; r(CAG) RNA repeat, TO-PRO-1 dye displacement fluorescence; inhibition, % at 3 µM; hit rate 1.3% among 370,000; AID 651821, 2012;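 active = inhibition above the plate cutoff, the mean of all test compounds on that plate plus 3 SD, cut at about 35% in these data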;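 also: higher means more dye released from RNA so lower well fluorescence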
GRIN3A LBD mod: binders of NR3A ligand-binding domain, primary screen, biophysical, differential scanning fluorimetry, uHTS; Glutamate receptor ionotropic, NMDA 3A (GRIN3A) ligand-binding domain; NR3A LBD differential scanning fluorimetry, Tm shift; 0% = protein alone, 100% = glycine-bound protein; Tm shift relative to glycine control, % at 25 µM; hit rate 2.5% among 340,000;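 active = melting temperature shift of at least 10% of the positive control shift, at one fixed dose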
MPTP block: mitochondrial permeability transition pore inhibitors, primary screen, biochemical, isolated mouse mitochondria, absorbance; Ca2+ swelling absorbance, 30 min; inhibition, % at 10 µM; hit rate 1.4% among 360,000;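 active = inhibition of 50% or more, scaled per plate between neutral and stimulator controls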
Myeloid diff: inducers of myeloid progenitor differentiation, confirmation, cell-based, GFP/Mac1 flow cytometry, cherry pick 01; AID 651706, 2012; shares compounds with Myeloid diff MLP; ER-HoxA9 myeloid progenitors, GFP/Mac1 double-positive flow; calls only; hit rate 2% among 2,300;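 active = share of green or green-and-red cells above 9 and 9% in run 1 or 4 and 3% in run 2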
GFP autofluor: counter-screen for myeloid differentiation promoters: compound fluorescence | shares compounds with Myeloid diff MLP | AID 651707 | fluorescence response, % (concentration not given with the values) | ER-HoxA9 myeloid progenitors, no estrogen, GFP autofluorescence flow cytometry; vehicle wells 0%, positive control 100% | hit rate 7.4% among 2,300;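 active = over 5% cells positive for green fluorescent reporter, or over 2% positive for both it and APC stain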
Each line names hits and unclear results; the compound was inactive in the other large screens (follow-up assays come after a bar, where shown).

CC(=O)NC(CC(=O)OC(C)C(=O)Nc1ncc(Cl)cc1Cl)c1ccccc1 (centres undefined)	none
O=C(c1ccc(-c2ccc([N+](=O)[O-])cc2)o1)N1CCCCCCC1	Myeloid diff MLP active | Myeloid diff inactive | GFP autofluor inactive
CC12CCC(=O)C=C1CCC1C2C(O)CC2(C)C1CCC2(O)C(=O)CO (centres undefined)	none (no result: MPTP block)
COc1ccc(C(=O)Nc2ccc(Cl)cn2)cc1S(=O)(=O)N1CCCC1	none
COCc1cc(N2CCN(C(=O)OC(C)(C)C)C[C@H]2C)ccc1N1CCN(Cc2ccccc2)[C@@H](C)C1	none (no result: FAS-TE inh, Myeloid diff MLP, GRIN3A LBD mod, MPTP block)
O=C(Cc1c[nH]c2ccccc12)Nc1ccc(Nc2cccnc2)c(-c2ccc(Cl)c(Cl)c2)c1	none (no result: FAS-TE inh, Myeloid diff MLP, GRIN3A LBD mod, MPTP block)
CCOC(=O)[C@]12CCCC3=C1N(CCC3)C(=O)[C@@H](CC(=O)NCc1ccc(C)o1)C2	none (no result: FAS-TE inh, Myeloid diff MLP, GRIN3A LBD mod, MPTP block)
CS(=O)(=O)N1CCC(C(=O)Nc2cc(Cl)c(Cl)cc2Cl)CC1	none | Myeloid diff inactive | GFP autofluor inactive
CC(=O)Nc1cc(-c2cccc(C(=O)NCCN(C)C)c2)cn2c(-c3ccc(S(C)(=O)=O)cc3)cnc12	Myeloid diff MLP active (no result: GRIN3A LBD mod) | Myeloid diff inactive | GFP autofluor 5.3
O=[N+]([O-])c1ccc(N2CCOCC2)cc1NC(c1ccccc1)c1ccccc1	none
O=C1CCC/C(=N/NC(=O)c2ccc(NS(=O)(=O)c3cccs3)cc2)C1	none | Myeloid diff inactive | GFP autofluor inactive
CSc1ncc(Cl)c(C(=O)Nc2cccc(C)c2)n1	none
Cc1ccc(NC(=S)N2CCn3cccc3C2c2cccnc2)cc1 (centres undefined)	none
O=C(Nc1nc2ccccc2s1)C1CCCO1 (centres undefined)	none
N=C1/C(=C\c2coc3ccc(O)cc3c2=O)C(=O)N=C2SC=CN12	none
CC(C)[C@H](NC(=O)N1CCn2c1nc1ccccc12)C(=O)N[C@H](Cc1ccccc1)C(=O)O	none
O=C(O)COc1ccccc1C(Nc1cccnc1)c1cc(Cl)c2cccnc2c1O (centres undefined)	none (no result: rCAG RNA binder)
CCCOc1ccc(C(=O)NC(=S)N2CCN(c3cc4c(cc3F)c(=O)c(C(=O)O)cn4CC)CC2)cc1	Myeloid diff MLP active | Myeloid diff inactive | GFP autofluor inactive
COc1ccc(S(=O)(=O)N2CCOC2CNC(=O)C(=O)NCc2ccccn2)cc1OC (centres undefined)	Myeloid diff MLP active (no result: GRIN3A LBD mod) | Myeloid diff inactive | GFP autofluor inactive
O=C1CCCN1c1ccc(S(=O)(=O)NCCOc2ccccc2)cc1	none
N#CC1=C(N)NC(SCc2ccc(Cl)cc2)=C(C#N)C12CCCCC2	none
C(=N\N(c1ccccc1)c1ccccc1)/c1ccc(N2CCOCC2)s1	Myeloid diff MLP active | Myeloid diff inactive | GFP autofluor inactive
Cc1ccc(O)c(NC(=O)CSc2ccc(Cl)cc2)c1	none | Myeloid diff inactive | GFP autofluor inactive
Cc1cc(N2CCCC2)ccc1/C=C1\NC(=S)N(C)C1=O	none | Myeloid diff inactive | GFP autofluor 51
COCc1[nH]nc2c1C(c1c(F)cccc1Cl)C(C#N)=C(N)O2 (centres undefined)	none
COC(=O)C[C@@H]1CC[C@@H]2[C@@H](COc3ccc(NC(=O)Nc4ccc(F)cc4)cc3C(=O)N2C)O1	none (no result: FAS-TE inh, Myeloid diff MLP, GRIN3A LBD mod, MPTP block)
CC(/C=N\NC(=O)CSc1nnc(-c2ccc(Br)cc2)n1-c1ccccc1)=C\c1ccco1	none (no result: FAS-TE inh, Myeloid diff MLP, GRIN3A LBD mod, MPTP block)
CC1(C)CC(=O)C=C(c2ccc(COC(=O)c3ccc(-c4ccccc4)cc3)cc2)C1=O	none (no result: GRIN3A LBD mod)
COC(=O)[C@]12C[C@H](CC(=O)NCc3cccc4ccccc34)C(=O)N(CCc3ccc(OC)c(OC)c3)C1=C[C@H](C(C)(C)C)O[C@@H]2C	none (no result: FAS-TE inh, Myeloid diff MLP, GRIN3A LBD mod, MPTP block)
COC(=O)[C@]12C[C@H](CC(=O)NCCC(C)C)C(=O)N(Cc3ccc(Cl)cc3Cl)C1=C[C@H](C1CCCC1)O[C@@H]2C	none (no result: FAS-TE inh, Myeloid diff MLP, GRIN3A LBD mod, MPTP block)
COc1cccc(-c2cc(=O)[nH][nH]2)c1	none
CCOC(=O)C1=C(CC)Nc2ccccc2N=C1NC(=O)c1ccc(OC)c(S(=O)(=O)N2CCOCC2)c1	none
CC(C)N(C[C@@H]1CSCCS(=O)(=O)N1)C(C)C	none (no result: FAS-TE inh, Myeloid diff MLP, GRIN3A LBD mod, MPTP block)
C=CCOC(=O)N[C@@H](c1cccc(OC)c1)[C@@H](C)/C=C/CC(=O)O	none (no result: FAS-TE inh, Myeloid diff MLP, GRIN3A LBD mod, MPTP block)
O=C(/C=C/c1ccccc1)Nn1c(-c2cccs2)nc2ccccc2c1=O	none
c1ccc(COc2ccc(-c3cc4nc(NCCN5CCOCC5)ccn4n3)cc2)cc1	none (no result: GRIN3A LBD mod)
O=C(CN1CCCCCC1)Nc1ccccc1F	Myeloid diff MLP active | Myeloid diff inactive | GFP autofluor inactive
CC1CN(C(=O)CN2C(=O)NC3(CCCCCCC3)C2=O)CC(C)O1 (centres undefined)	Myeloid diff MLP active | Myeloid diff inactive | GFP autofluor inactive
C[C@@H](NC(=O)c1ccc(C#Cc2cccc(F)c2)cn1)C(C)(C)O	none (no result: FAS-TE inh, Myeloid diff MLP, GRIN3A LBD mod, MPTP block)
COc1cccc(-c2nc(NCc3ccco3)c3ccccc3n2)c1O	none
Cc1ccccc1S(=O)(=O)N1CCCc2nc(C)c(C)cc21	none (no result: FAS-TE inh, Myeloid diff MLP, GRIN3A LBD mod, MPTP block)
CCC(CO)n1c(SCc2cc(=O)oc3cc(C)ccc23)nc2ccccc2c1=O (centres undefined)	none | Myeloid diff active | GFP autofluor inactive
COc1cc(NC(=O)c2cccs2)c(OC)cc1NC(=O)c1cccs1	none (no result: rCAG RNA binder)
C#CCN1CC(COc2ccccc2)OCCS1(=O)=O (centres undefined)	none (no result: FAS-TE inh, Myeloid diff MLP, GRIN3A LBD mod, MPTP block)
CCOc1ccc(CN2C(=O)c3ccccc3C2=O)cc1C(=O)NC1CC(C)(C)NC(C)(C)C1	none | Myeloid diff inactive | GFP autofluor 98
C=CCNC(=O)C1CCCN(S(C)(=O)=O)C1 (centres undefined)	none | Myeloid diff inactive | GFP autofluor inactive
Cc1ccc(S(=O)(=O)CCSc2nc(C)cc(C)c2C#N)cc1	Myeloid diff MLP active | Myeloid diff inactive | GFP autofluor inactive
CN(Cc1ccc(Cl)c(Cl)c1)C(=O)C1=CC=CN2CCS(=O)(=O)N=C12	Myeloid diff MLP active | Myeloid diff active | GFP autofluor inactive
O=C(N/N=C\c1ccc(COc2ccc([N+](=O)[O-])cc2)o1)c1ccc(Cl)cc1	none
COc1cc(OC)cc(C2=Cc3ccccc3C(CC(=O)c3ccco3)N2c2ccc(-c3ccc(C(N)=O)cc3)cc2)c1 (centres undefined)	none (no result: GRIN3A LBD mod)
COc1ccc(CN2CCNC(=O)C2CC(=O)N(C)CCC2CCOCC2)c(OC)c1 (centres undefined)	none
CC(=O)NS(=O)(=O)c1ccc(NC(=O)C(Sc2ccccc2)c2ccccc2)cc1 (centres undefined)	none
COC(=O)c1ccc2nc(-c3cccc(Cl)c3)c(Cc3ccccc3C(F)(F)F)n2c1	none (no result: FAS-TE inh, Myeloid diff MLP, GRIN3A LBD mod, MPTP block)
Cc1cc(-c2ccc(Cl)cc2Cl)c(C#N)c(=O)[nH]1	none

Screens as filed in PubChem BioAssay.
